Drawing on ChEMBL document CHEMBL3433997, “St. Jude Leishmania screening dataset” (2016), this text covers inhibition for 34 compounds.

Assay type in all cases: functional
Test [1] deals with Solute carrier family 2, facilitated glucose transporter member 1 (Homo sapiens) (UniProt P11166). Briefly: ST_JUDE_LEISH: Cytotoxicity at 2uM final concentration against transgenic Leishmania Mexicana promastigotes LmGLUT1 that are glucose transport deficient and complemented with the human glucose transporter GLUT1. Activity is measured by DNA content using SYBR green in vitro.

Test [2] concerns the target Hexose transporter 1 (Plasmodium falciparum) (UniProt O97467). Briefly: ST_JUDE_LEISH: Cytotoxicity at 2uM final concentration against transgenic Leishmania Mexicana promastigotes LmPfHT that are glucose transport deficient and complemented with the Plasmodium falciparum hexose transporter. Activity is measured by DNA content using SYBR green in vitro.
Test [3] addresses Glucose transporter (Leishmania mexicana) (UniProt O61059). Briefly: ST_JUDE_LEISH: Cytotoxicity at 2uM final concentration against transgenic Leishmania Mexicana promastigotes LmGT2 that are glucose transport deficient and complemented with the L. Mexicana glucose transporter 2. Activity is measured by DNA content using SYBR green in vitro.

Solute carrier family 2, facilitated glucose transporter member 1 (Homo sapiens), sequence (P11166 whole entry): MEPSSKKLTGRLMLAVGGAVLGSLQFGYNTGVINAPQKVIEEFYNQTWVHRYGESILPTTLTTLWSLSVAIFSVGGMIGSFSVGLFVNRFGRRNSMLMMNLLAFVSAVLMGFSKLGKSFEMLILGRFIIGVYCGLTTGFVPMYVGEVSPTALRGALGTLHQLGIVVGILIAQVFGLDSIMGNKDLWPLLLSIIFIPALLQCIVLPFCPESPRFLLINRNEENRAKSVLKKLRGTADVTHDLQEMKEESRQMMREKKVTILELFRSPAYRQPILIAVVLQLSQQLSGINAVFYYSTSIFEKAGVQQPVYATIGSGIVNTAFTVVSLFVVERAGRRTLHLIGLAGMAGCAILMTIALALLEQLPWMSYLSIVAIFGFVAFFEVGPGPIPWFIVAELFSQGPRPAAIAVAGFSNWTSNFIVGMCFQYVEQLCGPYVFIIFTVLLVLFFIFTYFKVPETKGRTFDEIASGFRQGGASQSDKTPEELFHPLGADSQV

For the compound `Cc1cccc2nc(-c3ccc(-c4cccc(CN5CCN(CC6CCCN(C)C6)CC5)c4)s3)[nH]c12` (configuration not stated), the inhibition in test [1] was 7.18%; in test [2], -3.27%; in test [3], 0.69%.
Taken in the same sequence, the figures for `C#CCNCc1ccc(-c2ccc(-c3nc4cc(C(F)(F)F)ccc4[nH]3)s2)cc1` were 0.44%, -0.12% and -1.09%.
Taken in the same sequence, the figures for `CCCCCCCN1CC[C@@H](C[C@H](N)Cc2ccnc3ccc(OC)cc23)[C@@H](CC)C1` were 0.24%, -1.97% and 0.03%.
Taken in the same sequence, the figures for `Cc1cccc(-c2c(C)nc(N)nc2N)c1` were 4.96%, 2.06% and 1.08%.
In the case of `Cc1ccc(C(=O)Nc2cc(C(F)(F)F)cc(C(F)(F)F)c2)cc1[N+](=O)[O-]`, the inhibition in test [1] is 9.19%; in test [2], 12.4%; in test [3] it was 7.77%.
Turning to `O=C(Nc1ccccc1)c1cccc(Nc2nccc(Nc3ccc(Oc4ccccc4)cc3)n2)c1`, the inhibition in test [1] amounted to 0.65%; in test [2], 1.07%; in test [3], 0.87%.
Taken in the same sequence, the figures for `O=C(Nc1ccc(-c2cccc(-c3nc4cc(C(F)(F)F)ccc4[nH]3)c2)cc1)c1ccoc1` were 4.69%, 3.58% and 3.22%.
Regarding `Oc1cccc(CCNCCCCCCNCCc2ccc(Cl)cc2)c1`, the inhibition in test [1] is 2.27%; in test [2], 2.44%; in test [3] it was 2.3%.
Taken in the same sequence, the figures for `CN1CCN(Cc2cccc(Nc3nccc(Nc4ccc(Oc5ccccc5)cc4)n3)c2)CC1` were 1.89%, 7.05% and 5.8%.
For the compound `COc1ccc2c(NN=Cc3cccc(Cl)c3)ccnc2c1`, the inhibition in test [1] is 0.29%; in test [2], 0.23%; in test [3], -0.9%.
As for `O=C(Nc1cc(Cl)cc(Cl)c1)Nc1ccccc1C(=O)NC1CCCCC1`, the inhibition in test [1] was -0.12%; in test [2], -1.94%; in test [3], 0.23%.
Taken in the same sequence, the figures for `CN(Cc1cccc(C#N)c1)C1CCN(c2cc(NC(=O)c3ccc(F)cc3)ccn2)CC1` were 3.29%, 2.12% and 4.06%.
Taken in the same sequence, the figures for `COc1ccc(Nc2ccnc3cc(Cl)ccc23)cc1OC` were 10.1%, 10.7% and 7.28%.
Taken in the same sequence, the figures for `c1ccc(C(c2ccccc2)N2CCC(NCc3ccc(OCCCN4CCCCC4)cc3)CC2)cc1` were 8.52%, 11.3% and 10.7%.
Take `OC(CNCc1ccccc1OCc1ccccc1)c1cccc(Cl)c1` (configuration not stated): the inhibition was 5.6% in test [1], 4.24% in test [2] and 5.2% in test [3].
As for `CCCNC(=O)C1Cc2c([nH]c3cc(Br)ccc23)C2(CCN(CCc3ccccc3)CC2)N1` (configuration not stated), the inhibition in test [1] was found to be 2.03%; in test [2], 1.9%; in test [3], 1.75%.
Taken in the same sequence, the figures for `Nc1nc(N)c2c(Oc3ccc(Cl)c(Cl)c3)cccc2n1` were 0.48%, -0.05% and -3.94%.
Taken in the same sequence, the figures for `O=C(/C=C/c1ccc(-c2nc3ccc(Cl)cc3[nH]2)cc1)NC1CCN(Cc2ccccc2)CC1` were 1.24%, 1.66% and 3.7%.
Taken in the same sequence, the figures for `CC(C)NCc1cccc(-c2ccc(-c3nc4ccccc4[nH]3)cc2)c1` were 3.1%, 2.97% and 0.41%.
Regarding `O=C(/C=C/c1ccc(Cl)c(Cl)c1)NCCCCCN1CCN(C(=O)Nc2ccc(C(F)(F)F)cc2)CC1`, the figures for the inhibition in test [1], in test [2] and in test [3] were 2%, 1.98% and 0.71%, respectively.
For the compound `O=C(/C=C/c1ccc(Cl)c(Cl)c1)NCCCCCCN1CCCN(C(=O)Nc2ccc(Cl)c(C(F)(F)F)c2)CC1`, the inhibition was -1.95% in test [1], 0.9% in test [2] and -1.22% in test [3].
With `O=C(Nc1ccc2c(c1)OCO2)c1cc(-c2cccnc2)cnc1NCc1ccc2c(c1)OCO2`, the inhibition in test [1] stood at 0.99%; in test [2] it was 0.19%; in test [3], 2.1%.
Taken in the same sequence, the figures for `Cc1cc(N[C@@H](CC(C)C)C(=O)NCc2cccs2)nc(NCCc2ccccc2)n1` were 7.7%, 5.79% and 5.49%.
For `CN(C(=O)/C=C/c1cc(C(F)(F)F)ccc1F)C1CCN(CCCCCNC(=O)/C=C/c2ccc(Cl)c(Cl)c2)CC1`, the inhibition in test [1] is 3.67%; in test [2], 3.45%; in test [3] it was 2.56%.
Consider `N#Cc1ccc(NC(=O)c2ccc(Cc3ccc4c(c3)CCN(C3CCC3)CC4)cn2)cc1`, for which the inhibition came out at 9.64% in test [1], 10.6% in test [2] and 10.4% in test [3].
Taken in the same sequence, the figures for `O=C(NCCCN(Cc1ccc(F)cc1)c1ccccn1)C(c1cc2ccccc2o1)N1CCN(C(c2ccccc2)c2ccccc2)CC1` (configuration not stated) were 3.35%, 3.69% and 1.89%.
Regarding `COC(=O)Cc1ccc(N)c2ccccc12`, the inhibition in test [1] was -0.85%; in test [2], -0.46%; in test [3], -2.13%.
Taken in the same sequence, the figures for `O=C(CC1SC(N2N=C(c3cccs3)CC2c2ccccc2)=NC1=O)Nc1ccc(Cl)cc1` (configuration not stated) were 1.98%, 2.91% and -0.33%.
Taken in the same sequence, the figures for `COc1ccc2nc(N(CCCn3ccnc3)C(=O)C=Cc3cccs3)sc2c1` were 3.73%, 3.16% and -2.84%.
In the case of `N#Cc1ccc2c(c1)CCN(CCC1CCC(NC(=O)c3cccc(-c4ccc(F)cc4)c3)CC1)CC2` (configuration not stated), the inhibition in test [1] turned out to be 5.14%; in test [2], 2.32%; in test [3] it was 5.8%.
As to `COc1ccc2c(NN=Cc3cccc(C)n3)ccnc2c1`, the inhibition is 4.32% in test [1], 5.22% in test [2] and 5.4% in test [3].
Taken in the same sequence, the figures for `O=C(Nc1ccc(C(=O)N(Cc2ccc3c(c2)OCO3)C2CCCC2)cc1)c1cccs1` were 1.03%, 0.69% and -2.85%.
Regarding `COc1cc2c(cc1COc1ccccc1)CCN1Cc3cc(OC)c(OC)cc3CC21` (configuration not stated), the inhibition in test [1] is 1.91%; in test [2], 0.8%; in test [3], -6.12%.
On to `CCCCCCCOc1ccc(NC(=O)Nc2ccc(Cn3ncc(N4CCCNCC4)c(Cl)c3=O)cc2)cc1`, for which the figures for the inhibition in test [1], in test [2] and in test [3] were -2.91%, -0.57% and -1.59%, respectively.

Usually inhibition stands for the relative decrease from the control value, in per cent.
